# Results filed as inconclusive are left out. The source made the active and inactive calls. The calls were made as follows, unless noted: active = hit-call score of the fitted dose curve at least 0.9, where 1 is the maximum; inactive = score below 0.9.
# Legend:
# [1] = biological target: Oxysterols receptor LXR-beta (Homo sapiens) (UniProt P55055); assay: ATG_LXRb_TRANS: Attagene TRANS-FACTORIAL HepG2 Assay for human Liver X Receptor beta (LXRb) (AID 2282981; active = hit-call score of the fitted dose curve at least 0.9, where 1 is the maximum); conditions: HepG2 Attagene TRANS GAL4-LXRb reporter, mRNA
# Chain of Oxysterols receptor LXR-beta (Homo sapiens) (P55055 whole entry, looked up, the tested form may be a part): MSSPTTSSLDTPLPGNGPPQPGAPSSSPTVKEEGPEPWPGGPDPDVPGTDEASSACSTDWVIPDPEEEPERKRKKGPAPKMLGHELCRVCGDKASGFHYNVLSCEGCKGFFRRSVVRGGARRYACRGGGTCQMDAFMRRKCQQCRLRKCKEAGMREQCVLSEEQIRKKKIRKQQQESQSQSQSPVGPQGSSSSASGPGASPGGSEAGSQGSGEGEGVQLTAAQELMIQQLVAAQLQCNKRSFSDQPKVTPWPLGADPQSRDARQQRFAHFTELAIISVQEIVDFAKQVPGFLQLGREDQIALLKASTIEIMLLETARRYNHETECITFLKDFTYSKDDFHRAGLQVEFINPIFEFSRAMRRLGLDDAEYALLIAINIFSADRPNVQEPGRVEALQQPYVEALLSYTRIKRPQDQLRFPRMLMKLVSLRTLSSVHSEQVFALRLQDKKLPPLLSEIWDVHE
# How it was run: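 HepG2 cells transiently transfected with multiple reporter transcription units carrying chimeric NR-Gal4 proteins acting on GAL4-UAS reporters; compound exposure 24 h. Reporter mRNA quantified by RT-PCR, 6-FAM labelling, HpaI digestion and capillary electrophoresis; gain of signal versus DMSO.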
# [2] = ATG_M_32_TRANS: Attagene TRANS-FACTORIAL HepG2 Assay for M32 Transcription Factor (Internal Marker) (AID 2282984; active = hit-call score of the fitted dose curve at least 0.9, where 1 is the maximum;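 also: transcript level of a background control reporter unit measured by RT-PCR and capillary electrophoresis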); conditions: HepG2 Attagene TRANS M32 internal marker reporter
# How it was run: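 HepG2 cells transiently transfected with multiple GAL4-UAS reporter transcription units, dosed for 24 hours; reporter mRNA quantified by RT-PCR, 6-FAM primer extension, HpaI digestion and capillary electrophoresis. Gain-of-signal fitted versus DMSO baseline; internal background-control marker.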
# [3] = biological target: Nuclear receptor subfamily 4 group A member 2 (Homo sapiens) (UniProt P43354); assay: ATG_NURR1_TRANS: Attagene TRANS-FACTORIAL HepG2 Assay for human Nuclear Receptor Related Protein 1 (NURR1) (AID 2282985; active = hit-call score of the fitted dose curve at least 0.9, where 1 is the maximum); conditions: HepG2 Attagene TRANS reporter, mRNA readout
# Chain of Nuclear receptor subfamily 4 group A member 2 (Homo sapiens) (P43354 whole entry, looked up, the tested form may be a part): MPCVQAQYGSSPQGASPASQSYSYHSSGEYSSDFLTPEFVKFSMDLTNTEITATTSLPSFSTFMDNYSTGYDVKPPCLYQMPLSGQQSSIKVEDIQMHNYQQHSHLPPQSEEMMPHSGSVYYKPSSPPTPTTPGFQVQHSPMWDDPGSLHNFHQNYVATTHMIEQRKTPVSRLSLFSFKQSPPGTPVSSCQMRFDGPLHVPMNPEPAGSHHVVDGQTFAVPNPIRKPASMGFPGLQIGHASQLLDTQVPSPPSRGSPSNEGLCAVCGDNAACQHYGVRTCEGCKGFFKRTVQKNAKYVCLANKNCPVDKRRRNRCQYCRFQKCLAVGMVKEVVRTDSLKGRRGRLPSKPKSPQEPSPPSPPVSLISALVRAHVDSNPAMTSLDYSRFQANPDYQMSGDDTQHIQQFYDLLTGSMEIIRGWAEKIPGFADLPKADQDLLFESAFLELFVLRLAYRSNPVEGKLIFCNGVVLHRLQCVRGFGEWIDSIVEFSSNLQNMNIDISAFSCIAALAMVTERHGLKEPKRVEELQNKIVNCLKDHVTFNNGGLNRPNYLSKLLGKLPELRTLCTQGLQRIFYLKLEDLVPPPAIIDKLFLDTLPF
# How it was run: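 HepG2 cells transiently transfected with GAL4-UAS reporter units and chimeric NR-Gal4 constructs; chemical exposure 24 h. Reporter mRNA quantified by RT-PCR, fluorescent labelling and capillary electrophoresis; gain of signal fitted relative to DMSO baseline.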
# [4] = biological target: Transcriptional activator Myb (Homo sapiens) (UniProt P10242); assay: ATG_Myb_CIS: Attagene CIS-FACTORIAL HepG2 Assay for human Myeloblastosis (Myb) Proto-Oncogene Transcription Factor (AID 2282986); conditions: HepG2 Attagene CIS-FACTORIAL Myb reporter transcription; actives raise or lower the signal
# Chain of Transcriptional activator Myb (Homo sapiens) (P10242 whole entry, looked up): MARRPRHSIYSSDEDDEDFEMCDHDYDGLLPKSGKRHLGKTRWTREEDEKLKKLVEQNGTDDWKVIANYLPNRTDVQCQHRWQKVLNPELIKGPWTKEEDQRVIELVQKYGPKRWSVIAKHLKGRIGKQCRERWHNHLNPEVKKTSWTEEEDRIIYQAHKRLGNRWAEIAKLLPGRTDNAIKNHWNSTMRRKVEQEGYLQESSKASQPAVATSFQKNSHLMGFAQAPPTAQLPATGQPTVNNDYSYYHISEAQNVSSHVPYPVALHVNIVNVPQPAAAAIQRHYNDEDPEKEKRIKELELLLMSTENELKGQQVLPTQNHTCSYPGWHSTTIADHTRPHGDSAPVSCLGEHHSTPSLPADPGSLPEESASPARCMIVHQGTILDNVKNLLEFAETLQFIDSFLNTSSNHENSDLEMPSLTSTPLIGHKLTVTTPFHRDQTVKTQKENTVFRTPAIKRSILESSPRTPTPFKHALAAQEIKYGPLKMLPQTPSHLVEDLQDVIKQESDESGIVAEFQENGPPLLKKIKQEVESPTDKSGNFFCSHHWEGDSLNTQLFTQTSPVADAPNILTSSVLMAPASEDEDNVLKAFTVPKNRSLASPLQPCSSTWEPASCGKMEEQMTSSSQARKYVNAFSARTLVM
# How it was run: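 Transiently transfected HepG2 cells carrying a multiplexed cis-promoter reporter set report endogenous Myb activity after 24 h compound exposure. Reporter mRNA is read by RT-PCR with capillary electrophoresis of fluorescent products, fitted bidirectionally against DMSO.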
# [5] = biological target: Nuclear respiratory factor 1 (Homo sapiens) (UniProt Q16656); assay: ATG_NRF1_CIS: Attagene CIS-FACTORIAL HepG2 Assay for human Nuclear Respiratory Factor 1 (NRF1) Orphan Gene (AID 2282987); conditions: HepG2 NRF1 cis-element reporter, Attagene multiplex; actives raise or lower the signal
# Chain of Nuclear respiratory factor 1 (Homo sapiens) (Q16656 whole entry, looked up): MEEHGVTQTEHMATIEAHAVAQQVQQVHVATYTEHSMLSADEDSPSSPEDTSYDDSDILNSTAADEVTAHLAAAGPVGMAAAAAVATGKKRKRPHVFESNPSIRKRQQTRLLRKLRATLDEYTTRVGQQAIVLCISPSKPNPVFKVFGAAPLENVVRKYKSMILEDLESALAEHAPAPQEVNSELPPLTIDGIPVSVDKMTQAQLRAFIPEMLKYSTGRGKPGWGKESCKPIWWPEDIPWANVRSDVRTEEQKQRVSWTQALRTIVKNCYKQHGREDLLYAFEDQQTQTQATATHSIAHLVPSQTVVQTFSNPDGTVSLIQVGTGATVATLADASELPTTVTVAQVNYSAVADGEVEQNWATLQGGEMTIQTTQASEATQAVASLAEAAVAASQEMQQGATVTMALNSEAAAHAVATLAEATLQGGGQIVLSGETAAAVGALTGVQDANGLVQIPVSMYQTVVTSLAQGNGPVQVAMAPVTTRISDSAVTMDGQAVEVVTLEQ
# How it was run: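 HepG2 cells transiently transfected with multiple cis-regulated reporter units, exposed 24 h. Reporter mRNAs measured by RT-PCR, fluorescent labelling, HpaI digestion and capillary electrophoresis; bidirectional fitting against DMSO.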
# [6] = ATG_NFI_CIS: Attagene CIS-FACTORIAL HepG2 Assay for human Nuclear Factor I (NFI) (AID 2282989); conditions: HepG2 cis-regulatory reporter, NFI response element transcription; actives raise or lower the signal
# How it was run: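 Reporter transcription driven by endogenous transcription factors in HepG2 cells; 24 h treatment. Quantitation by labelled RT-PCR fragments on capillary electrophoresis, gain- or loss-of-signal relative to DMSO.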
# [7] = biological target: Myc proto-oncogene protein (Homo sapiens) (UniProt P01106); assay: ATG_Myc_CIS: Attagene CIS-FACTORIAL HepG2 Assay for human Myelocytomatosis (Myc) Proto-Oncogene Transcription Factor (AID 2282990); conditions: HepG2, Attagene cis-reporter transcription factor activity; actives raise or lower the signal
# Chain of Myc proto-oncogene protein (Homo sapiens) (P01106 whole entry, looked up): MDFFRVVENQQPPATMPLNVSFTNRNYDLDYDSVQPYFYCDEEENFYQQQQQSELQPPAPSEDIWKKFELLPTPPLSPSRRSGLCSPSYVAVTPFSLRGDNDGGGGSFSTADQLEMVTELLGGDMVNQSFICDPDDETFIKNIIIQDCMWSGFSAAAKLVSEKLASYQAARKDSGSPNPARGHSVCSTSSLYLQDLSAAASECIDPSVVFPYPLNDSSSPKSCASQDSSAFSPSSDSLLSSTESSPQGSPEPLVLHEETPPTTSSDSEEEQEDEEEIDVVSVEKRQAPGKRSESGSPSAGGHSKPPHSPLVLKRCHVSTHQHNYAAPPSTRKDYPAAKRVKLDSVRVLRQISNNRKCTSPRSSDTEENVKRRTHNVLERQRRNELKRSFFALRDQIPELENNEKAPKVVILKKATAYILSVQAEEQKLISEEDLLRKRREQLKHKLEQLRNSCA
# How it was run: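 Multiplexed cis-reporter transcription in HepG2 cells after 24 h chemical treatment. Reporter mRNA measured by RT-PCR and capillary electrophoresis fluorescence; activity fitted bidirectionally against DMSO control.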
# [8] = ATG_M_06_TRANS: Attagene TRANS-FACTORIAL HepG2 Assay for M06 Transcription Factor (Internal Marker) (AID 2282983; active = hit-call score of the fitted dose curve at least 0.9, where 1 is the maximum;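 also: reporter transcript level by RT-PCR then capillary electrophoresis fluorescence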); conditions: HepG2 Attagene TRANS M06 internal marker reporter
# How it was run: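 Cells: HepG2, transient multi-reporter transfection. Exposure: 24 h. Detection: RT-PCR, 6-FAM labelling, HpaI digestion (2 h, 37 °C), capillary electrophoresis. Baseline: DMSO.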
# [9] = ATG_NF_kB_CIS: Attagene CIS-FACTORIAL HepG2 Assay for human Nuclear Factor Kappa B (NF-kB) (AID 2282991); conditions: HepG2 Attagene cis-factorial NF-kB reporter mRNA; actives raise or lower the signal
# How it was run: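 HepG2 cells transfected with cis-promoter-driven reporter units, so endogenous transcription factor activity is measured. Reporter mRNA quantified 24 h after dosing by RT-PCR and capillary electrophoresis, with bidirectional fitting against DMSO.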
# [10] = biological target: Hepatocyte nuclear factor 4-alpha (Homo sapiens) (UniProt P41235); assay: ATG_HNF4a_TRANS: Attagene TRANS-FACTORIAL HepG2 Assay for human Hepatocyte Nuclear Factor 4 alpha (HNF4a) (AID 2282982; active = hit-call score of the fitted dose curve at least 0.9, where 1 is the maximum); conditions: HepG2 HNF4a transactivation reporter, mRNA readout
# Chain of Hepatocyte nuclear factor 4-alpha (Homo sapiens) (P41235 whole entry, looked up, the tested form may be a part): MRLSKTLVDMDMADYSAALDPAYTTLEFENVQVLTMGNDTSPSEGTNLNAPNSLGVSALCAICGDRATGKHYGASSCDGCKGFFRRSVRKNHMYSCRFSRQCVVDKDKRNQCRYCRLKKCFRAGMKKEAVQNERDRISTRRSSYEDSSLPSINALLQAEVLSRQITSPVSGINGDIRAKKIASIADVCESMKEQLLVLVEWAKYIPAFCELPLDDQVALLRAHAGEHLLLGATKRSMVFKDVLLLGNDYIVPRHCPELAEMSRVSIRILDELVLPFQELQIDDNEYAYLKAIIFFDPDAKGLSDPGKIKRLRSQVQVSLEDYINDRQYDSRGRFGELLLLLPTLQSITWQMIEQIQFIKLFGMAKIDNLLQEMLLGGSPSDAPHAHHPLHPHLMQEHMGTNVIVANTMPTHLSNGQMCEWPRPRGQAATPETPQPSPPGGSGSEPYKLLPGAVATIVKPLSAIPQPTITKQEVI
# How it was run: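 HepG2 cells transiently transfected with multiplexed GAL4-UAS reporter units responsive to chimeric NR-GAL4 proteins; compound exposure 24 h. Reporter mRNA quantified by RT-PCR, 6-FAM labelling, HpaI digestion and capillary electrophoresis; gain of signal versus DMSO baseline.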
Structure (SMILES),outcome [1],outcome [2],outcome [3],outcome [4],outcome [5],outcome [6],outcome [7],outcome [8],outcome [9],AC50 [3],outcome [10]
CC(C)(C#N)N=NC(C)(C)C#N,inactive,inactive,inactive,inactive,inactive,inactive,inactive,–,–,–,–
N#Cc1ccccc1Cl,inactive,–,–,–,inactive,inactive,inactive,inactive,inactive,–,–
c1ccc(-c2cccc(-c3ccccc3)c2)cc1,inactive,–,–,inactive,inactive,inactive,inactive,–,inactive,27.8 µM (active),–
COc1nn(C(=O)NS(=O)(=O)c2ccccc2OC(F)(F)F)c(=O)n1C,–,inactive,–,inactive,inactive,inactive,inactive,inactive,inactive,–,inactive
CC(=O)CN(CC(C)=O)N=O,–,inactive,–,inactive,inactive,inactive,inactive,inactive,inactive,–,inactive

# — PubChem BioAssay (EPA / NIEHS)
